Like-named read-outs stand apart in the source and are kept apart here.

Our source for the potency estimated from few doses values is paper PMC11062922 (Nature Chemical Biology, 2023).

The subject of one assay is ABL1. The arrangement: species or system human, MV4-11 + K-562 + COLO205 + SK-N-BE2 + OVCAR-8. To be noted: read-out: apparent Kd, compound concentrations: 100 nM and 1000 nM (sheet 'Samples'), n = 1.
A further assay has as its system ABL2. Details: species or system human, MV4-11 + K-562 + COLO205 + SK-N-BE2 + OVCAR-8. To be noted: read-out: apparent Kd, compound concentrations: 100 nM and 1000 nM (sheet 'Samples'), n = 1.
Another assay deals with BCR. Details: species or system human, MV4-11 + K-562 + COLO205 + SK-N-BE2 + OVCAR-8. To be noted: read-out: apparent Kd, compound concentrations: 100 nM and 1000 nM (sheet 'Samples'), n = 1.
For a further assay, the system named is CLK1. The arrangement: species or system human, MV4-11 + K-562 + COLO205 + SK-N-BE2 + OVCAR-8. To be noted: read-out: apparent Kd, compound concentrations: 100 nM and 1000 nM (sheet 'Samples'), n = 1.
A further assay has as its system CLK4. The arrangement: species or system human, MV4-11 + K-562 + COLO205 + SK-N-BE2 + OVCAR-8. To be noted: read-out: apparent Kd, compound concentrations: 100 nM and 1000 nM (sheet 'Samples'), n = 1.
A further assay concerns CSNK2A1;CSNK2A3. The arrangement: species or system human, MV4-11 + K-562 + COLO205 + SK-N-BE2 + OVCAR-8. To be noted: read-out: apparent Kd, compound concentrations: 100 nM and 1000 nM (sheet 'Samples'), n = 1.
For the next assay, the system named is CSNK2A2. The arrangement: species or system human, MV4-11 + K-562 + COLO205 + SK-N-BE2 + OVCAR-8. To be noted: read-out: apparent Kd, compound concentrations: 100 nM and 1000 nM (sheet 'Samples'), n = 1.
Another assay deals with GAK. Details: species or system human, MV4-11 + K-562 + COLO205 + SK-N-BE2 + OVCAR-8. To be noted: read-out: apparent Kd, n = 1.
Another assay has as its system AAK1. Details: species or system human, MV4-11 + K-562 + COLO205 + SK-N-BE2 + OVCAR-8. To be noted: read-out: apparent Kd, n = 1.
A further assay concerns the target Q6ZSR9 (human, UniProt Q6ZSR9). Details: species or system MV4-11 + K-562 + COLO205 + SK-N-BE2 + OVCAR-8. To be noted: read-out: apparent Kd, compound concentrations: 100 nM and 1000 nM (sheet 'Samples'), n = 1.
The next assay has as its system FYN. Details: species or system human, MV4-11 + K-562 + COLO205 + SK-N-BE2 + OVCAR-8. To be noted: read-out: apparent Kd, compound concentrations: 100 nM and 1000 nM (sheet 'Samples'), n = 1.
Another assay deals with HCK. The arrangement: species or system human, MV4-11 + K-562 + COLO205 + SK-N-BE2 + OVCAR-8. To be noted: read-out: apparent Kd, compound concentrations: 100 nM and 1000 nM (sheet 'Samples'), n = 1.
The next assay relates to LCK. The arrangement: species or system human, MV4-11 + K-562 + COLO205 + SK-N-BE2 + OVCAR-8. To be noted: read-out: apparent Kd, compound concentrations: 100 nM and 1000 nM (sheet 'Samples'), n = 1.
The next assay deals with PTK6. The arrangement: species or system human, MV4-11 + K-562 + COLO205 + SK-N-BE2 + OVCAR-8. To be noted: read-out: apparent Kd, compound concentrations: 100 nM and 1000 nM (sheet 'Samples'), n = 1.
A further assay has as its system RET. Details: species or system human, MV4-11 + K-562 + COLO205 + SK-N-BE2 + OVCAR-8. To be noted: read-out: apparent Kd, n = 1.
The subject of another assay is RIPK2. The arrangement: species or system human, MV4-11 + K-562 + COLO205 + SK-N-BE2 + OVCAR-8. To be noted: read-out: apparent Kd, compound concentrations: 100 nM and 1000 nM (sheet 'Samples'), n = 1.
A further assay has as its system RIPK3. Details: species or system human, MV4-11 + K-562 + COLO205 + SK-N-BE2 + OVCAR-8. To be noted: read-out: apparent Kd, n = 1.
In another assay the test system is YES1. Details: species or system human, MV4-11 + K-562 + COLO205 + SK-N-BE2 + OVCAR-8. To be noted: read-out: apparent Kd, n = 1.
The subject of the next assay is TNK1. The arrangement: species or system human, MV4-11 + K-562 + COLO205 + SK-N-BE2 + OVCAR-8. To be noted: read-out: apparent Kd; compound concentrations:100 nM and 1000 nM (sheet 'Samples'); n = 1.
Setting [1] is: compound concentrations:100 nM and 1000 nM (sheet 'Samples').

Chain of Q6ZSR9 (Q6ZSR9 whole entry, looked up): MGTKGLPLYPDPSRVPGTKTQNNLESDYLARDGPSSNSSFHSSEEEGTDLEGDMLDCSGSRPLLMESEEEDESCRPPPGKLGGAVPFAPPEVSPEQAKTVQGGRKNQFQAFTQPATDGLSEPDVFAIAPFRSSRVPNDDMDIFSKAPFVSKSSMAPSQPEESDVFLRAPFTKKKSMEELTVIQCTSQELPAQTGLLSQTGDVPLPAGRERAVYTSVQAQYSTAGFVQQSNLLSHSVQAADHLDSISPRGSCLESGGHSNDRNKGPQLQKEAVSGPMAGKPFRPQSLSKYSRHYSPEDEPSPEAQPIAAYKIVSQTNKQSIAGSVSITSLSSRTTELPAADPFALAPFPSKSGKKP

As to `COc1cccc(-n2ncc3c(N/N=C/c4ccc(C(=O)NCCN(C)C)cc4)ncnc32)c1.Cl` [GW784307A], the potency estimated from few doses with ABL1 (CATDS: 7.2174093506066003E-2) was 114 nM; in the assay with ABL2 (CATDS: 3.8634429049696897E-2) it was 479 nM; with BCR (CATDS: 0.110130424240114), 53.4 nM; in the assay with CLK1 (CATDS: 2.9878019560437799E-2) it was 1060 nM; with CLK4 (CATDS: 3.0333782570854902E-2), 1010 nM; with CSNK2A1;CSNK2A3 (CATDS: 5.2102189470279198E-2), 227 nM. Besides, the potency estimated from few doses in the assay on CSNK2A2 (CATDS: 8.6711561514054597E-2) was 80.9 nM; with GAK (compound concentrations: 100 nM and 1000 nM (sheet 'Samples'), CATDS: 2.92049494926887E-2), 1160 nM.

Consider `NC1=NC(=O)/C(=C/c2ccc3ncccc3c2)S1` [RO4569139-000], for which the potency estimated from few doses in the assay on AAK1 (compound concentrations: 100 nM and 1000 nM (sheet 'Samples'), CATDS: 6.8889261451454395E-2) was 1710 nM; in the assay on CLK1 (CATDS: 0.136614362929) it was 259 nM; with CLK4 (CATDS: 7.4487877667225894E-2), 1260 nM; in the assay on CSNK2A1;CSNK2A3 (CATDS: 0.13735026532766101), 256 nM; in the assay with CSNK2A2 (CATDS: 0.14765038324125301), 222 nM; with Q6ZSR9 (CATDS: 7.6885749429296102E-2) it was 1130 nM.

On to `Cc1ccc(O)cc1Nc1ccnc2cc(-c3ccc(CN4CCCCC4)o3)ccc12` [GW557777X], for which the potency estimated from few doses in the assay with ABL1 (CATDS: 4.3692235612931E-2) is 8.34 nM; with ABL2 (CATDS: 6.7746368355333403E-2), 2.92 nM; with BCR (CATDS: 0.10189444124387) it was 1.17 nM; in the assay with FYN (CATDS: 2.5035707525361502E-2), 44.5 nM; in the assay on GAK (compound concentrations: 100 nM and 1000 nM (sheet 'Samples'), CATDS: 5.9852273314458602E-2) it was 3.88 nM; in the assay on HCK (CATDS: 2.2990890088698399E-2), 60.9 nM. Further, the potency estimated from few doses was 353 nM in the assay with LCK (CATDS: 1.5741185519971699E-2); 47.6 nM in the assay with PTK6 (CATDS: 2.4564391165164502E-2); 7.97 nM with RET (compound concentrations: 100 nM and 1000 nM (sheet 'Samples'), CATDS: 4.4477848245190701E-2); 4.62 nM in the assay with RIPK2 (CATDS: 5.5536056615070897E-2); 508 nM with RIPK3 (compound concentrations: 100 nM and 1000 nM (sheet 'Samples'), CATDS: 1.48381507951055E-2); 49.3 nM with YES1 (compound concentrations: 100 nM and 1000 nM (sheet 'Samples'), CATDS: 2.43288733372133E-2).

For `Nc1nc(-c2cccnc2)c(-c2ccnc3ccccc23)s1` [GW684083X], the results for the potency estimated from few doses with AAK1 (setting [1]) and with GAK (setting [1]) were 1960 nM and 1430 nM, respectively.

`Cl.Oc1cccc(Nc2ccnc3cc(-c4ccncc4)ccc23)c1` [GW494601A]: the potency estimated from few doses in the assay on ABL1 (CATDS: 3.6017646503182399E-2) is 127 nM; with ABL2 (CATDS: 5.7742248446513503E-2), 32.5 nM; in the assay on BCR (CATDS: 9.7304657047822804E-2), 10.5 nM; in the assay on FYN (CATDS: 2.0819366263931199E-2), 1150 nM; with GAK (compound concentrations: 100 nM and 1000 nM (sheet 'Samples'), CATDS: 8.36996948680125E-2), 14.1 nM; in the assay with HCK (CATDS: 2.0776424104180801E-2), 1170 nM. Moreover, the potency estimated from few doses was 1530 nM with PTK6 (CATDS: 1.98277031575195E-2); 19 nM in the assay with RET (compound concentrations: 100 nM and 1000 nM (sheet 'Samples'), CATDS: 7.2637191041935695E-2); 9.31 nM with RIPK2 (CATDS: 0.103970438166355); 21.5 nM in the assay with RIPK3 (compound concentrations: 100 nM and 1000 nM (sheet 'Samples'), CATDS: 6.8751849319998101E-2).

`Cc1cccc(Nc2nc(NCCN)ncc2C(N)=O)c1` [GSK1292139B]: the potency estimated from few doses is 164 nM with AAK1 (compound concentrations: 100 nM and 1000 nM (sheet 'Samples'), CATDS: 0.21003536001632001); 88 nM in the assay with Q6ZSR9 (CATDS: 0.320838512301937).

As for `CS(=O)(=O)Cc1ccc(Nc2nccc(-c3c(-c4cccc(NC(=O)C5CCCCC5)c4)nn4ncccc34)n2)cc1` [GSK350559A], the potency estimated from few doses in the assay with RET (setting [1]) is 1370 nM; with RIPK3 (setting [1]), 1130 nM; in the assay with TNK1 it was 261 nM; in the assay with YES1 (setting [1]), 461 nM.

As to `Cc1ccc(O)cc1Nc1ccnc2cc(-c3ccccn3)ccc12.Cl` [GW440139A], the potency estimated from few doses with ABL1 (CATDS: 2.9086276614824699E-2) is 609 nM; with ABL2 (CATDS: 3.5730235281971501E-2) it was 238 nM; in the assay with BCR (CATDS: 6.7644332106689603E-2), 40.7 nM; in the assay with GAK (compound concentrations: 100 nM and 1000 nM (sheet 'Samples'), CATDS: 4.3663241287780298E-2) it was 121 nM; in the assay on RET (compound concentrations: 100 nM and 1000 nM (sheet 'Samples'), CATDS: 4.9371716156535399E-2), 85.8 nM; in the assay on RIPK2 (CATDS: 3.9139887822916601E-2), 171 nM. Further, the potency estimated from few doses in the assay with RIPK3 (compound concentrations: 100 nM and 1000 nM (sheet 'Samples'), CATDS: 4.4642127518175201E-2) is 114 nM.

As for `Cl.Cl.Cl.c1ccc(Oc2ccc(Nc3ccnc4cc(-c5ccc(CN6CCNCC6)o5)ccc34)cc2)nc1.c1ccc(Oc2ccc(Nc3ccnc4cc(-c5ccc(CN6CCNCC6)o5)ccc34)cc2)nc1` [GW567142A], the potency estimated from few doses with ABL1 (CATDS: 0.106160515103876) is 36.7 nM; in the assay on ABL2 (CATDS: 3.7512936282147198E-2) it was 226 nM; with BCR (CATDS: 2.8038265853645699E-2) it was 446 nM; in the assay with FYN (CATDS: 5.8978422577379903E-2), 93.1 nM; with HCK (CATDS: 9.4879616105776998E-2) it was 43.2 nM; with LCK (CATDS: 2.9875488877577801E-2) it was 381 nM. Moreover, the potency estimated from few doses in the assay with PTK6 (CATDS: 5.6771173878132498E-2) is 99.7 nM; in the assay on RIPK2 (CATDS: 5.5547059533083698E-2) it was 104 nM; in the assay on RIPK3 (compound concentrations: 100 nM and 1000 nM (sheet 'Samples'), CATDS: 2.6794845522232699E-2), 500 nM; in the assay with YES1 (compound concentrations: 100 nM and 1000 nM (sheet 'Samples'), CATDS: 0.102310323687496), 38.7 nM.
